According to the supplement of paper PMC11172423:
Unmarked numbers belong to inactive results.

Legend:
[1] = system: Falciformispora senegalensis CBS197.79; assay: growth relative to untreated control; higher = less inhibition, active = 20 or less
Summary of the method: (§1)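 Viability readout used either MTS (2 h, 490 nm) or resazurin (600 nm). Before this, hyphal fragments of M. mycetomatis MM55 or F. senegalensis CBS197.79 in colourless RPMI 1640 with L-glutamine and MOPS (68–72% transmission at 660 nm) had been exposed in 96-well plates to compound at 100 or 25 µM for 7 days at 37 °C. Growth denotes metabolic activity relative to the untreated growth control, with a medium-plus-dye blank subtracted from both.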

[2] = system: Madurella mycetomatis MM55; assay: as above
Summary of the method: as §1

| Structure (SMILES) | growth ([1]; 25 µM) [%] | growth ([1]; 100 µM) [%] | growth ([2]; 25 µM) | growth ([2]; 100 µM) |
| --- | --- | --- | --- | --- |
| COc1cc(OC)c2c(O)nc(-c3cc(C)c(OCCO)c(C)c3)nc2c1 | 103 | 97.6 | 103% | 72.7% |
| COc1ccc2c(O[C@@H]3C[C@H]4C(=O)N[C@]5(C(=O)NS(=O)(=O)C6CC6)C[C@H]5/C=C\CCCCN(C)C(=O)[C@@H]4C3)cc(-c3nc(C(C)C)cs3)nc2c1C | 103 | 100 | 87.1% | 74.8% |
| COc1cc(NC(=O)Nc2cccc(CNC(=O)O[C@H]3CCOC3)c2)ccc1-c1cnco1 | 100 | 102 | 100% | 81.8% |
| O=C(NC1CCCc2c1[nH]c1ccc(Cl)cc21)c1ccccn1 (centres undefined) | 107 | 103 | 35.3% | 9.39% (active) |
| CCCCN(CCCC)CCC(O)c1cc2c(Cl)cc(Cl)cc2c2cc(C(F)(F)F)ccc12 (centres undefined) | 98.2 | 106 | 75.6% | 77.3% |
| C=CC[C@@H]1/C=C(\C)C[C@H](C)C[C@H](OC)[C@H]2O[C@@](O)(C(=O)C(=O)N3CCCC[C@H]3C(=O)O[C@H](/C(C)=C/[C@@H]3CC[C@@H](O)[C@@H](OC)C3)[C@H](C)[C@@H](O)CC1=O)[C@H](C)C[C@@H]2OC | 103 | 105 | 84.5% | 48.1% |
| CCCCC(=O)N(Cc1ccc(-c2ccccc2-c2nn[nH]n2)cc1)[C@H](C(=O)O)C(C)C | 103 | 107 | 82.1% | 83.4% |
| CCOCCCNc1nc2cc(OC)c(OC)cc2c2nc(-c3ccccc3)nn12 | 93.1 | 89.3 | 95.5% | 120% |
| Cc1ccc(-c2noc(-c3ccccc3)n2)cc1 | 90.2 | 86.5 | 43.1% | 90.5% |
| c1ccc(Nc2cc(Nc3cc(-c4ccccc4)[nH]n3)nc3ccnn23)cc1 | 67.4 | 59.7 | 8.39% (active) | 10.5% (active) |
| Cc1cc2c(cc1Cl)N(C(=O)Nc1cc(F)cc(-c3cncnc3)c1)CC2 | 87 | 101 | 106% | 49.7% |
| CNc1ccc2cc(NC(=O)c3ccc(C(F)(F)F)c(Cl)c3)ccc2n1 | 69.4 | 104 | 6.89% (active) | 77.4% |
| C[C@H](NC(=O)c1cc2c(F)cccc2[nH]1)c1ccccc1 | 84.1 | 68.4 | 20.7% | 7.43% (active) |
| CCOC(=O)NCCOc1cnn(Cc2ccccc2)c(=O)c1 | 91.1 | 101 | 100% | 97.3% |
| FC(F)(F)c1cc(Nc2nc3cnc(NCC4CC4)nc3n2C2CCNCC2)cc(C(F)(F)F)c1 | 81.9 | 20.9 | 34.1% | 5.31% (active) |
| Cc1ccc(-c2ccc(C3(CN)CCOCC3)cc2)cn1 | 59 | 25.4 | 41.4% | 6.97% (active) |
| CC(=O)Nc1ccc(NC(=O)c2cc(-c3ccc(C)cc3O)n[nH]2)cc1 | 81.7 | 82.2 | 85.3% | 82.5% |
| CC(C)n1ncc2c(C(=O)N3CCCc4ccccc43)cc(-c3ccccc3)nc21 | 82.5 | 89.8 | 71.5% | 59.8% |
| Cc1c[nH]c(-c2cccc(C(=O)NC3CCC(CCN4CCc5ccc(C#N)cc5CC4)CC3)c2)n1 (centres undefined) | 74.1 | 92.9 | 38.2% | 88.4% |
| O=c1[nH]c2ccccc2n1CCCN1CCN(C(c2ccccc2)c2ccccc2)CC1 | 103 | 28.7 | 91.1% | 5.01% (active) |
| CC(C)(C)Cn1c(N)nc2ccc(-c3[nH]c(C(C)(C)C)nc3-c3ccc(F)cc3)nc21 | 100 | 55 | 82.9% | 3.85% (active) |
